Molecules are shown by their SMILES. Hit rate of the full screen: of about 410,000 compounds, about 18,000 (4.4%) were called active. Another 7% or so got no clear call; they are omitted. Rule as the data show it: active = activity change below about -60%; inconclusive = no clear call, values can overlap the other calls; inactive = above about -39%. Many of the other results were omitted from the sample, so actives are more common in it than they were.
% is scaled to controls: 0 for no effect and ±100 for the full control effect.

A short description of the experiment: qHTS Assay for inhibitors of the human cytomegalovirus (HCMV). The conditions noted are these: HFF cells, HCMV-luciferase reporter, 72 h; at 57.5 µM; hits give low values. Summed up:
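Screen run at 2 compound doses on HFFs infected with reporter HCMV, MOI 1 PFU/cell. Luciferase activity from cell lysates at 72 h post infection gave inhibition relative to buffer-only and Salinomycin wells.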
Regarding `CC(C)[C@H]1COCCS(=O)(=O)N1Cc1ccccc1-c1cccc2c1sc1ccccc12`, the activity change, negative = inhibition is -19% (inactive).

`COc1ccc(CCC(=O)NCc2ccc3c(c2)CCN3C(=O)c2ccc(F)cc2)cc1`: the activity change, negative = inhibition is 15.1% (inactive).

With `CCCCC12CN3CC(C)(CN(C1)C3c1ccc(O)c(OC)c1)C2=O` (configuration not stated), the activity change, negative = inhibition is 4.32% (inactive).

With `O=C(Nc1cccc(S(=O)(=O)N2CCCCC2)c1)c1ccc2c(c1)OCO2`, the activity change, negative = inhibition is -69% (active).

For `CCc1nn(-c2cc(Oc3cccc4ccccc34)nc(-c3ccccc3)n2)c(N)c1C#N`, the activity change, negative = inhibition was -68% (active).

`Cc1ccc(N(CC(=O)NC2CCCCC2)C(=O)CCCC(=O)Nc2ccccn2)c(C)c1`: the activity change, negative = inhibition is 0.377% (inactive).

For `COc1cccc(-c2cc3nc(NCc4ccccc4OC)n(C)c(=O)c3s2)c1`, the activity change, negative = inhibition was -13.2% (inactive).

In the case of `Cc1cccc(Cn2c(=O)n(CCC(=O)NCCc3ccc(Cl)cc3)c(=O)c3sccc32)c1`, the activity change, negative = inhibition was -10.1% (inactive).

`NC(=O)Nc1ccc(C(=O)OCC(=O)NC2CCCc3ccccc32)cc1` (configuration not stated): the activity change, negative = inhibition is -25.3% (inactive).

As for `Cc1cccc(N2CCN(C(=O)c3ccc(Nc4nc5ccccc5n5nnnc45)cc3)CC2)c1C`, the activity change, negative = inhibition was 9.29% (inactive).

For `CCOc1ccc(CCNC(=O)c2c(C)oc3ncn(C)c(=O)c23)cc1`, the activity change, negative = inhibition was -13.7% (inactive).

Regarding `COc1ccccc1OCCC(=O)OCC(=O)NCc1ccccc1`, the activity change, negative = inhibition was 14.2% (inactive).

For `CCOC(=O)N1CCc2c(sc(NCc3cccc(F)c3)c2C(=O)Nc2ccccc2OCC)C1`, the activity change, negative = inhibition was 30.2% (inactive).

Regarding `O=C(c1ccc2c(c1)N(Cc1ccccc1)C(=O)c1ccccc1S2(=O)=O)N1CCC(Cc2ccccc2)CC1`, the activity change, negative = inhibition was 4.82% (inactive).

For the compound `CCN(CC)c1cc(NC2CCCCC2)c2c3c(onc13)-c1ccccc1C2=O`, the activity change, negative = inhibition was -25.5% (inactive).

In the case of `CN(c1ccc2nc3ccccc3c(=O)n2n1)C1CCCCC1`, the activity change, negative = inhibition is -90% (active).

For `Cc1ccc(NC(=O)c2ccc(CN3CC(=O)N4CCCCC4C3=O)cc2)c(Cl)c1` (configuration not stated), the activity change, negative = inhibition was 48% (inactive).

Take `Cc1ccc(-n2c(/C=C/c3cccc(C(F)(F)F)c3)nc3ccccc3c2=O)cc1`: the activity change, negative = inhibition is -5.7% (inactive).

For `O=C(NCc1ccc(F)cc1)c1ccc2nc(N3CCCCC3)sc2c1`, the activity change, negative = inhibition is 65.5% (inactive).

Turning to `CN1CCN(Cc2c(O)ccc3c2oc(=O)c2ccccc23)CC1`, the activity change, negative = inhibition is -78.7% (active).

For `CCCC(=O)Nc1cc(C(=O)NCc2ccc(OC)cc2)ccc1S(=O)(=O)c1ccc(Cl)cc1`, the activity change, negative = inhibition was 12.9% (inactive).

Turning to `CCOc1ccc(NC(=O)CN(Cc2ccccc2)S(=O)(=O)c2ccc(Cl)cc2)cc1`, the activity change, negative = inhibition was 2.3% (inactive).

Take `Cc1cccc(N=C2NC(=O)/C(=C/c3cn(C)c4ccccc34)S2)c1`: the activity change, negative = inhibition was -80% (active).

Turning to `CCN(CC)CCNC(=O)CN1N=C(c2ccc(OC)cc2)CCC1=O`, the activity change, negative = inhibition is 29.3% (inactive).

With `Cc1ccc(CNC(=O)c2c(O)nc3c(C)cccn3c2=O)cc1`, the activity change, negative = inhibition was 5.82% (inactive).

Take `COc1ccc(C(C)(O)c2nc(-c3cc(F)cc(F)c3)cs2)cc1` (configuration not stated): the activity change, negative = inhibition was -96% (active).

With `CC(C)(C)c1ccc(OC(=O)N2CCCCC2)cc1`, the activity change, negative = inhibition is 29.6% (inactive).

Turning to `COc1cccc(/C=N/Nc2ncc(C(F)(F)F)cc2Cl)c1O`, the activity change, negative = inhibition is -102% (active).

Turning to `Cn1cnnc1SCC(=O)NNC(=O)COc1ccc(Br)cc1`, the activity change, negative = inhibition was -26.5% (inactive).

For the compound `CC1CN(C(=O)c2cc(COc3c(F)cccc3F)on2)CCN1C` (configuration not stated), the activity change, negative = inhibition is 3.63% (inactive).

With `COc1ccccc1OC(=O)c1ccc(C)c(S(=O)(=O)N2CCOCC2)c1`, the activity change, negative = inhibition is 2.56% (inactive).

With `CCn1cc(CN2CCC(C(=O)Nc3cccc(-c4cccc(Cl)c4)c3)CC2)cn1`, the activity change, negative = inhibition is -97.6% (active).

In the case of `COc1ccc(Cl)cc1CSc1ncn[nH]1`, the activity change, negative = inhibition is -63.2% (active).

Consider `O=C(NN=Cc1ccco1)C(=O)Nc1ccc(Cl)c([N+](=O)[O-])c1`, for which the activity change, negative = inhibition is 63.3% (inactive).

For the compound `COCCn1c(CCC(=O)Nc2cc(C)ccc2C)nc2cccnc21`, the activity change, negative = inhibition was 5.25% (inactive).

`Cc1cc(C)c2cc(C#N)c(N3CCNCC3)nc2c1`: the activity change, negative = inhibition was -15.9% (inactive).

With `O=S(=O)(c1ccc(Br)cc1)c1nc(-c2ccccc2)oc1NCc1cccnc1`, the activity change, negative = inhibition was -3.8% (inactive).

For `CSc1ccc(C2c3c(oc4ccccc4c3=O)C(=O)N2CCCN2CCOCC2)cc1` (configuration not stated), the activity change, negative = inhibition is 7.95% (inactive).

Consider `CCCN(CCC)CCNC(=O)Cn1cnc2sc(C)c(S(=O)(=O)N3CCC(C)CC3)c2c1=O`, for which the activity change, negative = inhibition is 3.59% (inactive).

Take `COc1ccc(S[C@]2(c3nc(C)no3)CC(=O)N(C(=O)C3CC3)[C@@H]2c2ccc(OC)cc2)cc1`: the activity change, negative = inhibition was -16.8% (inactive).

For the compound `Cn1nccc1NS(=O)(=O)c1ccc(F)cc1`, the activity change, negative = inhibition is 19.9% (inactive).

Take `CC1=C(C(=O)N2CCN(c3cccc(C(F)(F)F)c3)CC2)C2(CCCCC2)OC1=O`: the activity change, negative = inhibition is 30.4% (inactive).

As to `COc1ccc(C)cc1NC(=O)CN1c2cccc3cccc(c23)S1(=O)=O`, the activity change, negative = inhibition is -63.9% (active).

Consider `CCc1ccccc1N1C(=O)CN(S(=O)(=O)CC)CC1(C)C(=O)NC1CCCCC1` (configuration not stated), for which the activity change, negative = inhibition is 0% (inactive).

As for `Nc1nc(SCC(=O)Nc2ccc(Cl)c([N+](=O)[O-])c2)n[nH]1`, the activity change, negative = inhibition is -9.65% (inactive).

With `Fc1ccc(-c2nn(-c3ccccc3Cl)c3c2cnc2ccccc23)cc1`, the activity change, negative = inhibition is -6.36% (inactive).

For the compound `Cc1ccccc1C(=O)Nc1sc2c(c1C(=O)N1CCC(C)CC1)CCCC2`, the activity change, negative = inhibition was -11.9% (inactive).

Take `Cc1ccc(Nc2c(-c3ccc(C)s3)nc3ccccn23)cc1`: the activity change, negative = inhibition is 74.5% (inactive).

With `CC1Cc2ccccc2N1S(=O)(=O)c1cccc(C(=O)NCC(c2ccco2)N2CCCC2)c1` (configuration not stated), the activity change, negative = inhibition was -24% (inactive).

On to `O=C(CC(O)(C(F)(F)F)C(F)(F)F)Nc1ccc(Cl)c(Cl)c1`, for which the activity change, negative = inhibition was -103% (active).

In the case of `COc1cccc(-c2nc(S(=O)(=O)c3ccc(C)cc3)c(NCc3ccccc3)o2)c1`, the activity change, negative = inhibition was 2.24% (inactive).

For `C/C(=N\NC(=O)Cc1ccc(Cl)cc1)c1ccccn1`, the activity change, negative = inhibition was -98.9% (active).

As to `O=c1cc(-c2ccccc2)[nH]c2cc(F)ccc12`, the activity change, negative = inhibition is -67.4% (active).

Turning to `Cc1ccc(Cl)cc1NC(=O)C(C)n1nnc2sc(-c3ccccc3)cc2c1=O` (configuration not stated), the activity change, negative = inhibition is 17.8% (inactive).

On to `Cc1ccc(CNC(=O)CCC(=O)N2Cc3ccccc3Oc3ncccc32)cc1`, for which the activity change, negative = inhibition is -2.66% (inactive).

For the compound `COc1ccc(NC(=O)CCNS(=O)(=O)c2ccc3c(c2)CCCC(=O)N3)cc1Cl`, the activity change, negative = inhibition is -20.5% (inactive).

For the compound `CCCNC(=O)N1CCC2(CC1)CN(C(=O)CN1CCOCC1)[C@H](CO)c1[nH]c3cc(OC)ccc3c12`, the activity change, negative = inhibition was 0.475% (inactive).

On to `Cc1ccccc1CNC(=O)CSc1nnc(C)c2c(C)n(-c3ccccc3)nc12`, for which the activity change, negative = inhibition is -3% (inactive).

Regarding `O=C(NC1CC(=O)N(c2ccc(F)cc2)C1)C1CCCCC1` (configuration not stated), the activity change, negative = inhibition was 31.9% (inactive).

With `Cc1ccccc1NC(=O)Cn1cc(C(=O)c2cccs2)c2ccccc21`, the activity change, negative = inhibition is -22.9% (inactive).

Turning to `COc1cc(OC)c2c(c1)OC(=O)CC2c1cc(OC)c(OC)c(OC)c1` (configuration not stated), the activity change, negative = inhibition is -7.37% (inactive).

Regarding `Cc1ccc2c(c1)N(C(=O)CCC(=O)NCc1ccccc1F)CC(C)O2` (configuration not stated), the activity change, negative = inhibition was 8.23% (inactive).

With `Cc1ccc2c(c1)c1ncnc(N3CCc4ccccc4C3)c1n2C`, the activity change, negative = inhibition was 110% (inactive).

For `COC(=O)c1c(NC(=O)CCCOc2ccccc2)sc2c1CCC(C)C2` (configuration not stated), the activity change, negative = inhibition is 5.16% (inactive).

For `CCOC(=O)Cn1c(=O)n(-c2ccccc2OC)c2nc(-c3cccc(F)c3)nc(C(N)=O)c21`, the activity change, negative = inhibition was 1.14% (inactive).

As to `Cc1oc2c(c1C(=O)Nc1ccc(F)c(F)c1)C1=NCCN1C=N2`, the activity change, negative = inhibition is -2.2% (inactive).

Consider `COc1ccc(OC)c(NC(=O)C2CCN(S(=O)(=O)c3ccc(C)cc3)CC2)c1`, for which the activity change, negative = inhibition is -12.3% (inactive).

With `O=C(CSc1nc2c(c(=O)[nH]1)CN(Cc1ccc(F)cc1)CC2)Nc1ccccc1Cl`, the activity change, negative = inhibition was -10.3% (inactive).

`O=C1C=C[C@]23OCCC[C@@]2(CCCO)CCCC3=C1`: the activity change, negative = inhibition was -2.29% (inactive).

Regarding `CCOc1ccc(CN2CCN(CCCc3ccccc3)C(CCO)C2)cc1` (configuration not stated), the activity change, negative = inhibition is 37.5% (inactive).

Take `COc1ccc(CNC(=O)COCc2cc(-c3cccs3)on2)cc1OC`: the activity change, negative = inhibition is -28.2% (inactive).

Regarding `CCc1cc2c(cc(C(=O)OC)n2Cc2nc(-c3ccc(C)cc3)oc2C)s1`, the activity change, negative = inhibition is 4.7% (inactive).

As for `Cc1ccc(NC(=O)C2CCC(C(C)(C)C)CC2)cc1S(=O)(=O)N1CCOCC1` (configuration not stated), the activity change, negative = inhibition was -25.3% (inactive).

As for `COC(=O)Cc1nnn2c1[C@H](C)[C@H](c1ccccc1[N+](=O)[O-])OCC2`, the activity change, negative = inhibition was -4.47% (inactive).

With `CCOC(=O)c1c(NC(=O)CCl)sc(C(=O)N(CC)CC)c1C`, the activity change, negative = inhibition is -99% (active).

As to `CN(Cc1cccc2ncccc12)C(=O)CC1C(=O)NCCN1Cc1ccc(F)cc1` (configuration not stated), the activity change, negative = inhibition was -30.9% (inactive).

For `Cc1ccc(Cn2c(=O)n(Cc3nc(-c4ccccc4)no3)c(=O)c3cc4c(cc32)OCO4)cc1`, the activity change, negative = inhibition was -3.37% (inactive).

As for `COc1ccc(C2=CC(c3ccccc3Cl)n3nc(-c4ccc(Cl)cc4)nc3N2)cc1` (configuration not stated), the activity change, negative = inhibition was -32.6% (inactive).

In the case of `Cc1ccc(-c2nnn(CC(=O)N(Cc3ccco3)C(C(=O)NC(C)(C)C)c3ccncc3)n2)o1` (configuration not stated), the activity change, negative = inhibition is 9.51% (inactive).

Turning to `CCC(C)NC(=O)c1nn(C)c(=O)c2ccccc12` (configuration not stated), the activity change, negative = inhibition was 29.9% (inactive).

As for `CC1CCCN(CCOCCOc2ccccc2-c2ccccc2)C1` (configuration not stated), the activity change, negative = inhibition is -71.7% (active).

Consider `CN(CC(=O)Nc1ccccc1F)S(=O)(=O)c1ccc2c(c1)c(=O)n(C)c(=O)n2C`, for which the activity change, negative = inhibition was 3.4% (inactive).

These data come from PubChem BioAssay AID1259415 (National Center for Advancing Translational Sciences (NCATS), 2018).
